Test [1] can be described thus: Quantitative High-Throughput drug screen in 47 multiple myeloma cell lines against the NCATS MIPE library collection: Karpas417_ECACC cell viability assay (AID 1918961). The note with it: Karpas417 myeloma viability, CellTiter-Glo ATP luminescence, 48 h; viability (% of DMSO): at 45.8 µM (top of the series). The method in brief: (§1)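 qHTS of the MIPE 4.0 collection: 500 myeloma cells/well, 48 h drug exposure at 37C in 5% CO2, then CellTiter-Glo for 5 min at room temperature before luminescence reading.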
Background: Cellular ATP, detected with luciferase, serves as a proxy for viable cell number.

Test [2] is described as follows: Quantitative High-Throughput drug screen in 47 multiple myeloma cell lines against the NCATS MIPE library collection: KHM11_PLB cell viability assay (AID 1918962). Further: nearly all actives have a fitted effect of over 35% in size. The method in brief:
(§2)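 Inhibition of cell viability is measured here. Each line was plated at 500 cells per well, treated with MIPE 4.0 drugs, kept 48 hours at 37C, then assayed for ATP content by CellTiter-Glo luminescence.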

Test [3] in a line: Quantitative High-Throughput drug screen in 47 multiple myeloma cell lines against the NCATS MIPE library collection: JIM1_ECACC cell viability assay (AID 1918964). The method in brief:
(§3)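 Myeloma cells (500 per well) were exposed to MIPE 4.0 compounds by pin transfer and incubated 48 hours at 37C, 5% CO2. Viability was read as ATP by CellTiter-Glo luminescence, normalised to DMSO (100%) and media-only (0%) wells.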

Test [4] can be described thus: Quantitative High-Throughput drug screen in 47 multiple myeloma cell lines against the NCATS MIPE library collection: INA6_PLB cell viability assay (AID 1918965; further: nearly all actives have a fitted effect of over 55% in size). The method in brief: as §1
Test [5] is described as follows: Quantitative High-Throughput drug screen in 47 multiple myeloma cell lines against the NCATS MIPE library collection: JJN3_DSMZ cell viability assay (AID 1918966; further: nearly all actives have a fitted effect of over 50% in size). The method in brief: as §3
A short description of test [6]: Quantitative High-Throughput drug screen in 47 multiple myeloma cell lines against the NCATS MIPE library collection: Karpas25_ECACC cell viability assay (AID 1918968; further: nearly all actives have a fitted effect of over 35% in size). The method in brief:
as §3

A short description of test [7]: Quantitative High-Throughput drug screen in 47 multiple myeloma cell lines against the NCATS MIPE library collection: KMS27_JCRB cell viability assay (AID 1918970). Further: nearly all actives have a fitted effect of over 30% in size. The method in brief: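 Viability inhibition screen, 48 h compound exposure, luminescent ATP read-out.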
The nature of test [8]: Quantitative High-Throughput drug screen in 47 multiple myeloma cell lines against the NCATS MIPE library collection: KMS12BM_JCRB cell viability assay (AID 1918971). Further: nearly all actives have a fitted effect of over 35% in size. The method in brief: as §1
The nature of test [9]: Quantitative High-Throughput drug screen in 47 multiple myeloma cell lines against the NCATS MIPE library collection: KMS12PE_JCRB cell viability assay (AID 1918972). Further: nearly all actives have a fitted effect of over 30% in size. The method in brief: as §1
Test [10] can be described thus: Quantitative High-Throughput drug screen in 47 multiple myeloma cell lines against the NCATS MIPE library collection: KMS20_JCRB cell viability assay (AID 1918973). Further: nearly all actives have a fitted effect of over 45% in size. The method in brief: as §3
Test [11] can be described thus: Quantitative High-Throughput drug screen in 47 multiple myeloma cell lines against the NCATS MIPE library collection: KMS26_JCRB cell viability assay (AID 1918975). Further: nearly all actives have a fitted effect of over 45% in size. The method in brief:
as §1

A short description of test [12]: Quantitative High-Throughput drug screen in 47 multiple myeloma cell lines against the NCATS MIPE library collection: MMM1_PLB cell viability assay (AID 1918976). Further: nearly all actives have a fitted effect of over 35% in size. The method in brief: (§4)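 Viability after 48 h drug exposure was measured as ATP-dependent luminescence. Cells, 500 per well, sat at 37 °C under 5% CO2; DMSO wells set 100%, media-only wells 0%.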
Test [13] can be described thus: Quantitative High-Throughput drug screen in 47 multiple myeloma cell lines against the NCATS MIPE library collection: MOLP8_DSMZ cell viability assay (AID 1918977). Further: nearly all actives have a fitted effect of over 45% in size. The method in brief: as §4
The nature of test [14]: Quantitative High-Throughput drug screen in 47 multiple myeloma cell lines against the NCATS MIPE library collection: NCIH929_DSMZ cell viability assay (AID 1918978). Further: nearly all actives have a fitted effect of over 35% in size. The method in brief: as §4
Test [15] is described as follows: Quantitative High-Throughput drug screen in 47 multiple myeloma cell lines against the NCATS MIPE library collection: OCIMY1_PLB cell viability assay (AID 1918979). Further: nearly all actives have a fitted effect of over 35% in size. The method in brief:
as §4

Test [16] in a line: Quantitative High-Throughput drug screen in 47 multiple myeloma cell lines against the NCATS MIPE library collection: MM1S_ATCC cell viability assay (AID 1918980). Further: nearly all actives have a fitted effect of over 45% in size. The method in brief: as §4
Test [17] can be described thus: Quantitative High-Throughput drug screen in 47 multiple myeloma cell lines against the NCATS MIPE library collection: JIM3_ECACC cell viability assay (AID 1918963; further: nearly all actives have a fitted effect of over 35% in size). The method in brief: as §2
A short description of test [18]: Quantitative High-Throughput drug screen in 47 multiple myeloma cell lines against the NCATS MIPE library collection: H1112_PLB cell viability assay (AID 1918967; further: nearly all actives have a fitted effect of over 30% in size). The method in brief:
as §3

Test [19] is described as follows: Quantitative High-Throughput drug screen in 47 multiple myeloma cell lines against the NCATS MIPE library collection: KMS21BM_JCRB cell viability assay (AID 1918974). The note with it: ATP luminescence, 48 h; viability: at 45.8 µM (top of the series) unless noted. The method in brief: as §3

The structures appear in SMILES notation. Records with an inconclusive call do not appear. Calls of active or inactive are those of the source. The call rests on the fitted dose curve; in most records, active means well fitted curve in the direction sought with a large enough effect; inconclusive means small, poorly fitted or top-dose-only effect, or another doubt; inactive means no such curve, though single readings can be large; an effect the other way counts as inactive or inconclusive.

We go through 13 compounds from PubChem BioAssay (NCATS).
Potency means the concentration at half of the fitted maximal effect.

As for `COc1c(OCCCN2CCOCC2)ccc2c3n(c(=NC(=O)c4cnc(N)nc4)nc12)CCN3`, the Potency is 0.0081 µM (active) in test [1]; 0.575 µM (active) in test [2]; 0.0072 µM (active) in test [3]; 6.45 µM (active) in test [4]; 3.23 µM (active) in [5]; 0.0575 µM (active) in [6]. In addition, the Potency is 0.0457 µM (active) in test [7]; 5.75 µM (active) in test [8]; 0.0724 µM (active) in test [9]; 0.0512 µM (active) in test [10]; 0.407 µM (active) in test [11]; 0.0512 µM (active) in [12]. Besides, the Potency in test [13] is 0.0288 µM (active); in [14] it was 0.0129 µM (active); in test [15], 0.0204 µM (active); in [16], 0.0911 µM (active).
Regarding `CCn1nnc2c(N3CCOCC3)nc(-c3ccc(NC(=O)Nc4ccc(C(=O)N5CCN(C)CC5)cc4)cc3)nc21`, the Potency in test [2] was 0.0059 µM (active); in [17], 0.0235 µM (active); in [4], 0.0053 µM (active); in [5], 0.0187 µM (active); in [6], 0.0083 µM (active); in test [8], 0.0059 µM (active). The Potency in test [9] is 0.0469 µM (active); in [10] it was 0.0235 µM (active); in [11] it was 0.0418 µM (active); in test [12], 0.0332 µM (active); in test [15], 5.26 µM (active); in [16], 0.0332 µM (active).
Consider `O=c1[nH]c(=O)n(C2CCCO2)cc1F` (centres undefined), for which the Potency entry in test [2], in [17], in test [3], in test [5], in [18] and in test [6] was “inactive” in each case. Besides, the Potency entry in test [7], in test [9], in [19], in [14] and in [15] was “inactive” each time. Also, the Potency in [8] was 19.1 µM (active).
`Nc1nc(-c2nn(Cc3ccccc3F)c3ncccc23)nc(N)c1N1CCOCC1`: the viability (% of DMSO) in test [1] is 86.8% (active). In addition, the Potency entry in test [3], in test [5], in [18], in test [8], in test [11] and in [15] was “inactive” each time. Further, the Potency result in test [16] is “inactive”.
For `CC(C)(C)OC(=O)Nc1ccc(-c2cc(C(=O)NCCCCCCC(=O)NO)no2)cc1`, the Potency in test [2] was 5.9 µM (active); in [17], 3.72 µM (active); in test [4], 0.469 µM (active); in test [5], 2.35 µM (active); in test [18] it was 3.72 µM (active); in test [6], 0.935 µM (active). Besides, the Potency in test [8] was 1.66 µM (active); in test [9], 0.935 µM (active); in test [10] it was 2.64 µM (active); in test [19], 0.935 µM (active); in test [11] it was 3.72 µM (active); in test [16] it was 2.35 µM (active).
Regarding `CNc1nccc(-c2cccnc2Oc2cc(C(=O)Nc3cccc(C(F)(F)F)c3)ccc2C)n1`, the Potency is 1.05 µM (active) in [2]; 18.7 µM (active) in test [17]; 8.33 µM (active) in [3]; 4.18 µM (active) in test [4]; 18.7 µM (active) in [5]; 14.8 µM (active) in test [18]. The Potency in test [6] is 8.33 µM (active); in test [7] it was 7.43 µM (active); in test [9], 10.5 µM (active); in test [10] it was 9.35 µM (active); in test [12], 18.7 µM (active); in test [16], 18.7 µM (active).
`Cc1c(CN2CCN(S(C)(=O)=O)CC2)sc2c(N3CCOCC3)nc(-c3cnc(N)nc3)nc12`: the Potency in test [2] was 0.0332 µM (active); in test [17], 0.0662 µM (active); in test [3] it was 0.0187 µM (active); in test [4], 0.264 µM (active); in test [5] it was 0.0469 µM (active); in test [18] it was 1.18 µM (active). The Potency in [6] is 0.0187 µM (active); in [8], 0.0132 µM (active); in test [10], 0.0372 µM (active); in test [12] it was 0.0235 µM (active); in [14], 0.0053 µM (active); in [15] it was 0.0418 µM (active). In addition, the Potency in [16] was 0.0132 µM (active).
Take `CC(C)(C)c1cc(C(C)(C)C)c(NC(=O)c2c[nH]c3ccccc3c2=O)cc1O`: the Potency result in test [1], in [2], in test [17], in test [6], in test [9] and in [10] was “inactive” each time. In addition, the Potency result in test [19], in test [14], in test [15] and in [16] was “inactive” in each case.
As for `Cn1c2cc(S(C)=O)sc2c2cnn(Cc3cccc(N)c3)c(=O)c21` (centres undefined), the Potency result in [1], in [17], in test [3], in test [5], in [18] and in test [6] was “inactive” throughout. Besides, the Potency entry in test [8], in test [9], in test [11], in test [14], in test [15] and in [16] was “inactive” throughout. The Potency in test [12] was 3.32 µM (active).
Turning to `NC(=O)c1cccc2cn(-c3ccc([C@@H]4CCCNC4)cc3)nc12`, the viability (% of DMSO) in [1] is 72.2% (active). In addition, the Potency result in test [17], in test [6], in test [7] and in [13] was “inactive” in each case. In addition, the values for the Potency in test [4], in test [18] and in test [14] were 14.8 µM (active), 20.9 µM (active) and 20.9 µM (active), respectively.
Regarding `CN(C1CCc2c(c3ccccc3n2CC(=O)O)C1)S(=O)(=O)c1ccc(F)cc1` (centres undefined), the Potency in test [1] was 0.743 µM (active); in [6], 2.09 µM (active); in [7], 1.18 µM (active); in test [9] it was 5.26 µM (active); in [19], 0.418 µM (active). For the same compound, the Potency entry in test [17], in test [11], in [13], in test [14] and in test [15] was “inactive” each time.
For the compound `CCOc1ccccc1OCCNC(C)Cc1ccc(OC)c(S(N)(=O)=O)c1` (centres undefined), the Potency result in test [2], in [17], in test [3], in test [5], in [18] and in test [7] was “inactive” in each case. Besides, the Potency entry in [9], in test [10], in test [14] and in test [15] was “inactive” in each case.
Consider `CCN(CC)CCCCNc1ncc2cc(-c3cc(OC)cc(OC)c3)c(NC(=O)NC(C)(C)C)nc2n1`, for which the Potency was 9.35 µM (active) in test [2]; 23.5 µM (active) in [17]; 20.9 µM (active) in [3]; 16.6 µM (active) in test [4]; 20.9 µM (active) in [5]; 23.5 µM (active) in test [18]. In addition, the Potency is 10.5 µM (active) in test [6]; 16.6 µM (active) in test [7]; 18.7 µM (active) in test [8]; 16.6 µM (active) in test [9]; 7.43 µM (active) in [10]; 11.8 µM (active) in [14]. For the same compound, the Potency entry in [15] is “inactive”.
